Values joined by “and” are separate entries in the source; they are usually repeats but may differ in a detail not shown here. Equal values may be shown once. Results filed as inconclusive are left out. Active and inactive are the calls of the source. Unless noted, no cut-off is given here; in the data, nearly all actives have AC50 up to about 30 µM.

The nature of test [1]: Wnt pathway potentiators raising nuclear beta-catenin – imaging, WNT3A-conditioned medium, mouse C2C12, NPC library, primary screen (AID 1117326; in the data active = nuclear beta-catenin stimulation mostly above about 4.2%, no sharp cut-off; inactive = mostly below about 10%; note: reference of the scale not given here). As to conditions: stronger effect = higher value.
The nature of test [2]: stimulators of insulin release from INS-1E, primary screen, cell-based, 5 mM glucose, NPC library (AID 1117329;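 active = compound raises insulin release from rat beta cells at 5 mM glucose, no numeric limit stated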; note: reference of the scale not given here). The following applies: rat INS-1E insulin secretion, at 10 µM, stronger effect = higher value.
Test [3] can be described thus: growth inhibition of GSK3B-pretreated HCT116 cells – cell-based, CellTiter-Glo, 0.2 to 20 µM (AID 1117336;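 active = compounds lowering colon cancer cell viability after pretreatment blocking the GSK3B kinase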). As to conditions: HCT116 viability after GSK3B inhibitor, at 20 µM, stronger effect = higher value.
Test [4] is described as follows: inhibition of endothelial tube formation, primary screen, imaging, VEGF stimulated, CD31 staining, tube area, NPC library (AID 1117340;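 active = compound that reduces growth-factor-driven endothelial tube area in a mixed cell culture, no cutoff stated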). As to conditions: VEGF-stimulated ADSC/ECFC co-culture, at 10 µM, stronger effect = higher value.
Test [5] can be described thus: GLP1 release stimulators, primary, NCI-H716, NPC library (AID 1117341;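 active = compound raises GLP1 secretion from the human gut endocrine cells, with no numeric limit stated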; note: reference of the scale not given here). The following applies: NCI-H716 cells, at 10 µM, stronger effect = higher value.
Test [6] is described as follows: HCT116 colon cancer cell growth inhibition, primary screen, CellTiter-Glo luminescence, NPC library (AID 1117342;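 active = compounds that lower survival of HCT116 colon cancer cells in the luminescence readout, no numeric limit stated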). The following applies: at 20 µM (top of the series). In general terms: ATP-based viability assays read luminescence as a measure of living cells.
Test [7] can be described thus: reduced SW480 viability measured with CellTiter-Glo, NPC library, primary (AID 1117343;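 active = compounds that lower viability of the colon cancer cells in the luminescence readout, with no numeric limit stated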). As to conditions: CellTiter-Glo luminescence; at 20 µM (top of the series) unless noted.
Test [8] is described as follows: NPC library primary testing for decreased DLD-1 cell viability via CellTiter-Glo (AID 1117346;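 active = compounds that lower survival of DLD-1 colon cancer cells in the luminescence readout, no cutoff given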). As to conditions: DLD-1 viability, CellTiter-Glo luminescence; at 20 µM (top of the series).
Test [9] in a line: viability loss in pontine glioma line – cell-based, SU-DIPG-IV, MIPE4.0, CellTiter-Glo, qHTS, dose response (AID 1347063).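 Note: compound exposure lasted 48 hours before the viability readout.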 As to conditions: CellTiter-Glo ATP luminescence.
The nature of test [10]: growth inhibition of DIPG cells – cell-based, MIPE4.0 library, CellTiter-Glo luminescence, qHTS (AID 1347066).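 Note: cells exposed to compound for 48 hours before readout.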 The following applies: SU-DIPG-VI viability, CellTiter-Glo ATP luminescence.
The nature of test [11]: JHH-DIPG-1 glioma cell viability, MIPE5.0 library, CellTiter-Glo luminescence, qHTS (AID 1347067; cut-off not given, nearly all actives have AC50 up to about 26 µM;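 note: cells exposed to compound for 48 hours before readout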). The following applies: JHH-DIPG-1 glioma viability, CellTiter-Glo ATP luminescence.
Test [12] in a line: growth inhibition of DIPG cells – cell-based, MIPE5.0 library, qHTS (AID 1347068; cut-off not given, nearly all actives have IC50 up to about 30 µM;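 for IC50: cells exposed to compound for 48 hours before viability readout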). As to conditions: SU-DIPG-XXV viability. In general terms: qHTS replaces the single test concentration by a dilution series.
Test [13] can be described thus: viability loss with induced miR-34 in A549 – imaging, A549 dox-inducible miR-34, nuclei and caspase counts, primary screen (AID 1347080;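 active = compounds whose cell count with miR-34 switched on is under 0.7 times the count with it off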). The following applies: A549 miR-34 inducible, Hoechst nuclei count, 48 h.
Test [14] can be described thus: MELAS cybrid and Rieske KO viability enhancers – cell-based, MELAS cybrids, Rieske KO mouse fibroblasts, CellTiter-Glo, primary screen (AID 1508586;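 active = mean z-score across replicates of 1.96 or higher in either the MELAS or the Rieske mutant cell line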;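 note: z relative to plate mean and SD of compound and empty wells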). As to conditions: low glucose.
Test [15] can be described thus: galactose survival enhancers in mitochondrial complex I cybrids – cell-based, galactose medium, ATP luminescence, primary screen (AID 1645843;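 active = z-score of at least 1.8 in each of two replicates, scored against plate mean and spread of sample wells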;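 note: positive z means more ATP and so rescue of galactose-driven cybrid death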). As to conditions: complex I mutant cybrid cells, 72 h, stronger effect = higher value.
Test [16] can be described thus: viability loss in pontine glioma line – cell-based, SU-DIPG-XXV, MIPE5.0, CellTiter-Glo, qHTS, dose response (AID 1347065; cut-off not given, nearly all actives have AC50 up to about 26 µM;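 note: cells exposed to compound for 48 hours before ATP readout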). The following applies: CellTiter-Glo ATP luminescence.
The nature of test [17]: viability loss in pontine glioma line – cell-based, JHH-DIPG-1, MIPE4.0, CellTiter-Glo, qHTS, dose response (AID 1347062; cut-off not given, nearly all actives have AC50 up to about 27 µM). The following applies: JHH-DIPG-1 viability, CellTiter-Glo ATP luminescence.
Setting [18] is: stronger effect = lower value, cell number ratio, induced over uninduced.
[19] abbreviates: measured here: relative caspase fold change +Dox/-Dox.
Setting [20] is: measured here: total cells with miR-34 induction, stronger effect = lower value.
[21] abbreviates: measured here: total cells without miR-34 induction.
Where [22] appears, read: MELAS cybrid survival, CellTiter-Glo 48 h, stronger effect = higher value.
The mark [23] stands for this setting: Rieske KO mouse fibroblast survival, CellTiter-Glo 72 h.

For the compound `CCCCc1oc2ccc(NS(C)(=O)=O)cc2c1C(=O)c1ccc(OCCCN(CCCC)CCCC)cc1`, the nuclear beta-catenin stimulation was -3.1% (inactive) in test [1] (at 10 µM) and 2% in [1] (stimulation, at 2 µM). Further, the insulin secretion stimulation in [2] is 2.1% (inactive). The viability decrease in [3] is 99.1% (active). The tube area decrease in test [4] is 109% (active). The GLP1 secretion stimulation in test [5] was -5.9% (inactive). Also, the inhibition of viability in test [6] was 99.3% (active). In addition, the results for the viability decrease (inhibition) in test [7] and in [8] were 102% (active) and 101% (active), respectively. The half-maximal activity concentration (AC50) in test [9] was 7.43 µM (active); in [10] it was 13.2 µM (active); in test [11], 10.5 µM (active). Also, in test [12], the IC50 is 10.5 µM (active). Also, the fold change in [13] (setting [18]) was 1.3 (inactive) and 0.866 (inactive); in test [13] (setting [19]), 0.545 and 1.08. The cell count in test [13] (setting [20]) was 1680 and 3440; in test [13] (setting [21]) it was 1290 and 3970. The z-score is -1.62 and -0.663 (inactive) in test [14] (setting [22]); 1.98 and -1.01 in test [14] (setting [23]); -2.66 (inactive) in [15].

For `Cc1ccccc1C(=O)Nc1ccc(C(=O)N2CCCC(O)c3cc(Cl)ccc32)c(C)c1` (stereo not drawn), the nuclear beta-catenin stimulation was 3.2% (inactive) in [1] (at 10 µM) and 1.4% in test [1] (stimulation, at 2 µM). Moreover, the insulin secretion stimulation in test [2] is 0.15% (inactive). Besides, the viability decrease in test [3] was 52.2% (active). In addition, the tube area decrease in test [4] is 3.5% (inactive). In addition, the GLP1 secretion stimulation in test [5] is 2% (inactive). In test [6], the inhibition of viability is 38.9% (inactive). For the same compound, the viability decrease (inhibition) is 15.2% (inactive) in test [7] and 21.9% (inactive) in test [8]. The result in test [9], in [16], in test [10], in test [11] and in [12] was inactive. Also, the fold change was 0.834 (inactive) and 0.856 (inactive) in test [13] (setting [18]); 0.412 and 0.955 in test [13] (setting [19]). The cell count in test [13] (setting [20]) is 8090 and 8960; in test [13] (setting [21]), 9700 and 10500. Further, the z-score is 0.131 (inactive) and -0.387 (inactive) in test [14] (setting [22]); -0.17 and 0.558 in test [14] (setting [23]); 0.835 (inactive) in test [15].

Take `CC(=O)N[C@H]1[C@H]([C@H](O)[C@H](O)CO)OC(C(=O)O)=C[C@@H]1N=C(N)N`: the nuclear beta-catenin stimulation in [1] (at 10 µM) was 0.9% (inactive); in test [1] (stimulation, at 2 µM) it was 0.5%. In addition, the insulin secretion stimulation in [2] is -2.6% (inactive). Besides, the viability decrease in test [3] was -14.4% (inactive). Besides, the tube area decrease in [4] was 7.8% (inactive). In addition, in [5], the GLP1 secretion stimulation was -2.9% (inactive). Besides, the inhibition of viability in test [6] is -2.4% (inactive). The viability decrease (inhibition) in test [7] was 19.9% (inactive); in test [8], 2.95% (inactive). Moreover, the call in [17], in test [9] and in test [10] was inactive.

As a reminder, the AC50 is the concentration giving half of the maximal activity seen. As a reminder, the IC50 is the midpoint of a concentration-inhibition curve.

(Values after PubChem BioAssay.)
